From PubChem BioAssay come the findings set out here.

One may read the inhibition as the change of the read-out against control, counted positive when it falls.

Active and inactive are the calls of the source.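 The calls were made as follows, unless noted: active = fluorescence slope after compound addition differing from the mean of all screened samples at 99.7% confidence, in either direction; inactive = the rest.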

A short description of assay [1]: inhibitors of TNFa-induced NFkB p65 translocation, primary screen, imaging, HUVEC, MLSMR starter and 10KST1 sets (AID 438;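 active = inhibition above 20% together with a positive visual image hit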;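 also: compound added about 3h40 before a 20 min TNFalpha stimulation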;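 as to inhibition: signal is the nuclear over cytoplasmic p65 intensity ratio per well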). As to conditions: HUVEC TNFa-induced p65 nuclear translocation; cell count: measured here: nuclei count (cytotoxicity indicator), at 2.08 µM; inhibition: at 2 µM, stronger effect = higher value, 0% TNFa-plus-vehicle, 100% no-TNFa wells.
The nature of assay [2]: reduction of polyQ htt aggregates in cells – imaging, exon1htt(103Q)mCFP cells, high-content imaging, primary screen (AID 483;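 active = visual image review flags a hit and inhibition of aggregation exceeds 20%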;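 also: compound exposure lasted 3 days before fixation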;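 as to nuclei count: percent of the per-plate median nuclei count of sample wells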). The settings on record: exon1htt(103Q)mCFP cell line, aggregate imaging, at 2 µM; inhibition of aggregation: stronger effect = higher value; nuclei count: measured here: cell count, toxicity.
Assay [3] is described as follows: endothelial E-selectin expression blockers – imaging, HUVEC, immunofluorescence, MLSMR starter and 10KST1 sets, primary screen (AID 487;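 active = visually confirmed hit in the image check and inhibition above 20%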;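 as to inhibition: signal is fraction of cell area covered by stained E-selectin grains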;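 as to nuclei count: 100% = median nuclei count of all wells on the same plate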). As to conditions: HUVEC TNFalpha-induced E-selectin immunofluorescence imaging, at 2 µM; inhibition: stronger effect = higher value; nuclei count: measured here: cell number, toxicity.
Assay [4] deals with Voltage-gated potassium channel subunit beta-2 (Rattus norvegicus) (UniProt P62483). Briefly: inhibitors of rat Kvbeta2 reductase activity – biochemical, NADPH fluorescence, primary screen (AID 622;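 active = fluorescence slope higher than the sample average by over 3 SD, cut at about -0.22 in these data, passing the limit was not always enough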;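 also: slope of raw intensity against log time taken from 70 to 1610 s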). As to conditions: recombinant KvBeta, 4-cyanobenzaldehyde reduction, at 10 µM, stronger effect = higher value.
Assay [5] has the same target. Briefly: enhancers of rat Kvbeta2 NADPH turnover – biochemical, NADPH fluorescence, primary screen (AID 623;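 active = NADPH fluorescence slope more negative than the mean of all samples by about 3 SD, 99.7% confidence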;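 also: fluorescence intensity change per second fitted from 20 to 320 s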). As to conditions: Recombinant KvBeta, NADPH fluorescence decrease slope, 10 min; at 10 µM; stronger effect = lower value.
In assay [6] the target is Alpha-2C adrenergic receptor (Homo sapiens) (UniProt P18825). Briefly: compounds altering alpha2C-coupled GIRK flux – cell-based, HEK293 alpha2C/GIRK1/2, thallium flux, primary screen (AID 624).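 Also: slope of fluorescence ratio to pre-addition baseline per second over 15 to 24 s.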 As to conditions: thallium flux BTC fluorescence, at 10 µM, actives lie on both sides.
Assay [7] can be described thus: blockers of RIG-like receptor reporter activation – cell-based, Sendai virus stimulus, luciferase, 10K MLSCN set, TLR/RLR signaling modifier project, primary screen (AID 602276;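 active = inhibition at or above 50% at 10 µM; inactive = inhibition below 50%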;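 also: firefly luciferase from ISG56 promoter only with Renilla not read in this screen; 0% = Sendai virus plus DMSO and 100% = medium plus DMSO without virus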). As to conditions: HEK293 RL24 IRF3 luciferase reporter, at 10 µM, stronger effect = higher value. A general note: Reporter assays use an easily measured gene product as a stand-in for the process of interest.

Assay [8] in a line: TLR3 IRF3 reporter activation blockers – cell-based, poly I:C stimulus, luciferase, 10K MLSCN set, primary screen (AID 602277;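 active = inhibition of the reporter signal at or above 50%; inactive = inhibition below 50%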). The settings on record: HEK293-TLR3 RL24 IRF3 luciferase reporter, at 10 µM, stronger effect = higher value.

Sequence of Alpha-2C adrenergic receptor (Homo sapiens) (P18825 whole entry, looked up): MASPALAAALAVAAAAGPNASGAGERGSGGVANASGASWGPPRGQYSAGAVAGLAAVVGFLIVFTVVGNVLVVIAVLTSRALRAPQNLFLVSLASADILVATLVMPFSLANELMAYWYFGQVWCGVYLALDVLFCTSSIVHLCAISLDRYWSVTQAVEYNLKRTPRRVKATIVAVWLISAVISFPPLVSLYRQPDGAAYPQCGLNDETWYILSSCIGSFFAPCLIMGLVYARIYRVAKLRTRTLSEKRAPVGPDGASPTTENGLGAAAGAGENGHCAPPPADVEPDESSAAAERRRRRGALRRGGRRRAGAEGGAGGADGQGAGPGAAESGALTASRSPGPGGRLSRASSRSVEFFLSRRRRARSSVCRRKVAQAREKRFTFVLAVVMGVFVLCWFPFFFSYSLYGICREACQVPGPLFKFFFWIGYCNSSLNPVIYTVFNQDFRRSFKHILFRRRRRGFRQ
Sequence of Voltage-gated potassium channel subunit beta-2 (Rattus norvegicus) (P62483 whole entry, looked up): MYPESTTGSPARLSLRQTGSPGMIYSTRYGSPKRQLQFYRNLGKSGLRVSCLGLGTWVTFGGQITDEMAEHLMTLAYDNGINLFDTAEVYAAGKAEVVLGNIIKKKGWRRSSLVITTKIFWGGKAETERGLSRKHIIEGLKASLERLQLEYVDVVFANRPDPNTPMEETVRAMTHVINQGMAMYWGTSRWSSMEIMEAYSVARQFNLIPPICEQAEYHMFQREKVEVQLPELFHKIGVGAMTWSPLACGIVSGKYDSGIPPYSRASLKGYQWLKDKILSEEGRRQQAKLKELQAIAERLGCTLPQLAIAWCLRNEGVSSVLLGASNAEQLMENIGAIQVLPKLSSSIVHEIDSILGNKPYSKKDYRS

In the case of `CCCCCCOC(=O)C(C#N)c1nc2ccccc2nc1N1CCCCC1` (centres undefined), the cell count in assay [1] was 513. Besides, the inhibition is 5.7% (inactive) in assay [1], -28.3% (inactive) in assay [3], 6.89% (inactive) in assay [7] and 23.9% (inactive) in assay [8]. Also, the inhibition of aggregation in assay [2] was 6.3% (inactive). The nuclei count is 89.3% in assay [2] and 137% in assay [3]. Also, the fluorescence slope in assay [4] is -0.393 (inactive). The NADPH fluorescence slope in assay [5] was 3.7e-05 (inactive). The slope in assay [6] is 0.00357 (inactive).
In the case of `CCn1c(SCc2cccc(C(F)(F)F)c2)nnc1-c1ccco1`, in assay [1], the cell count turned out to be 616. Besides, the inhibition is 4.8% (inactive) in assay [1], -15.2% (inactive) in assay [3], 13.2% (inactive) in assay [7] and 3.48% (inactive) in assay [8]. Further, the inhibition of aggregation in assay [2] is 4.5% (inactive). The nuclei count in assay [2] worked out at 94.1%; in assay [3] it was 104%. Besides, in assay [4], the fluorescence slope was -0.414 (inactive). The NADPH fluorescence slope in assay [5] is -3.6e-05 (inactive). Also, the slope in assay [6] is 0.00568 (inactive).
Regarding `CCOC(=O)c1sc(NC(=O)CSc2nnc3c4ccccc4n(CC)c3n2)nc1C`, in assay [1], the cell count turned out to be 478. The inhibition in assay [1] was 1.6% (inactive); in assay [3], -6.3% (inactive); in assay [7] it was -6.56% (inactive); in assay [8], 7.93% (inactive). The inhibition of aggregation in assay [2] is 6.7% (inactive). Further, the nuclei count in assay [2] is 106%; in assay [3], 110%. In assay [4], the fluorescence slope was -0.333 (inactive). In assay [5], the NADPH fluorescence slope was -1.9e-05 (inactive). Besides, the slope in assay [6] is 0.00568 (inactive).
As for `Cc1ccccc1C(=O)Nc1c(C(=O)N2CCCC2)cnn1-c1ccccc1`, the cell count in assay [1] came out at 314. The inhibition in assay [1] is -6.8% (inactive); in assay [3], -34.4% (inactive); in assay [7], 13.2% (inactive); in assay [8], 26.1% (inactive). Besides, the inhibition of aggregation in assay [2] was 2.8% (inactive). Further, the results for the nuclei count in assay [2] and in assay [3] were 83.6% and 84%, respectively. The fluorescence slope in assay [4] was -0.596 (inactive). Moreover, the NADPH fluorescence slope in assay [5] was -2.6e-05 (inactive). Besides, in assay [6], the slope is 0.00707 (inactive).
Take `CC(C)(C)n1nnnc1C(c1ccccc1)N1CCc2ccccc2C1` (centres undefined): in assay [1], the cell count turned out to be 481. Further, the inhibition in assay [1] was 2.9% (inactive); in assay [3] it was 11.4% (inactive); in assay [7], 20.4% (inactive); in assay [8] it was 30.1% (inactive). Also, in assay [2], the inhibition of aggregation was 16% (inactive). In addition, the nuclei count in assay [2] was found to be 115%; in assay [3] it was 110%. In addition, in assay [4], the fluorescence slope is -0.48 (inactive). The NADPH fluorescence slope in assay [5] was -0.000258 (inactive). The slope in assay [6] was 0.00496 (inactive).
For the compound `COC(=O)CSc1nnc(-c2cccs2)n1-c1ccc(Cl)cc1`, the cell count in assay [1] is 347. For the same compound, the inhibition in assay [1] is 12.8% (inactive); in assay [3], -50.2% (inactive); in assay [7], 17% (inactive); in assay [8], 15.7% (inactive). Also, the inhibition of aggregation in assay [2] is 10.2% (inactive). In addition, the nuclei count in assay [2] stood at 106%; in assay [3] it was 119%. In assay [4], the fluorescence slope was -0.482 (inactive). In addition, the NADPH fluorescence slope in assay [5] was -1.6e-05 (inactive). The slope in assay [6] was 0.00413 (inactive).
For the compound `CN(C(=O)c1ccccc1Cl)c1ccccc1`, the cell count in assay [1] came out at 611. Further, the inhibition is -2.4% (inactive) in assay [1], -28.1% (inactive) in assay [3], 15% (inactive) in assay [7] and 18.4% (inactive) in assay [8]. The inhibition of aggregation in assay [2] was 3% (inactive). Further, the nuclei count was 107% in assay [2] and 92.5% in assay [3]. For the same compound, the fluorescence slope in assay [4] is -0.561 (inactive). In assay [5], the NADPH fluorescence slope was -2e-06 (inactive). Also, the slope in assay [6] was 0.00587 (inactive).
As for `CC1(C)CC(=O)CC(=Nc2ccc(C(=O)O)cc2)C1`, the cell count in assay [1] stood at 487. In addition, the inhibition is 4.2% (inactive) in assay [1], 2.7% (inactive) in assay [3], 6.49% (inactive) in assay [7] and 42.2% (inactive) in assay [8]. Moreover, in assay [2], the inhibition of aggregation was 10.3% (inactive). Also, the figures for the nuclei count in assay [2] and in assay [3] were 89.1% and 112%, respectively. In addition, the fluorescence slope in assay [4] was -0.497 (inactive). Besides, the NADPH fluorescence slope in assay [5] is -5.1e-05 (inactive). In addition, the slope in assay [6] was 0.0073 (inactive).
As to `CC(C)CNC(=O)c1ccccc1NC(=O)c1ccc(CN2CCOCC2)cc1`, the cell count in assay [1] was 729. Further, the inhibition in assay [1] is 5.7% (inactive); in assay [3], -11% (inactive); in assay [7], 1.28% (inactive); in assay [8], 14.5% (inactive). In addition, the inhibition of aggregation in assay [2] is 4% (inactive). The nuclei count in assay [2] came out at 93.4%; in assay [3], 111%. For the same compound, in assay [4], the fluorescence slope was -0.473 (inactive). The NADPH fluorescence slope in assay [5] was -5.1e-05 (inactive). Moreover, the slope in assay [6] was 0.00594 (inactive).
As to `COc1cccc(C(=O)Nc2ncc3c(n2)CC(C)CC3=O)c1` (centres undefined), in assay [1], the cell count came to 390. Further, the inhibition in assay [1] was 2.5% (inactive); in assay [3] it was -0.5% (inactive); in assay [7], -6.66% (inactive); in assay [8] it was -7.05% (inactive). In addition, the inhibition of aggregation in assay [2] is 3% (inactive). For the same compound, the nuclei count in assay [2] turned out to be 95.8%; in assay [3], 88.1%. In assay [4], the fluorescence slope was -0.592 (inactive). The NADPH fluorescence slope in assay [5] was -5.1e-05 (inactive). In addition, the slope in assay [6] is 0.00534 (inactive).
In the case of `O=C(NCc1ccco1)c1ccc2c(=O)n(CC3CCCO3)c(=S)[nH]c2c1` (centres undefined), the cell count in assay [1] is 318. Further, the inhibition was -2.6% (inactive) in assay [1], -7.4% (inactive) in assay [3], 9.53% (inactive) in assay [7] and 15.2% (inactive) in assay [8]. Also, the inhibition of aggregation in assay [2] was -6.3% (inactive). Moreover, the nuclei count in assay [2] worked out at 120%; in assay [3] it was 101%. The fluorescence slope in assay [4] is -0.501 (inactive). For the same compound, the NADPH fluorescence slope in assay [5] was -2.2e-05 (inactive). In addition, in assay [6], the slope was 0.00599 (inactive).
On to `Cn1c(SCC(=O)c2cc3ccccc3o2)nnc1-c1ccccc1`, for which the cell count in assay [1] amounted to 621. For the same compound, the inhibition in assay [1] was 8% (inactive); in assay [3], -44.5% (inactive); in assay [7], 10.2% (inactive); in assay [8], 16.3% (inactive). In addition, the inhibition of aggregation in assay [2] is -8.5% (inactive). Further, the nuclei count came out at 66% in assay [2] and 106% in assay [3]. Also, in assay [4], the fluorescence slope is -0.527 (inactive). Moreover, in assay [5], the NADPH fluorescence slope is -2.6e-05 (inactive). Besides, the slope in assay [6] was 0.00718 (inactive).
Regarding `CCOC(=O)c1sc(N)c(C(=O)OCC)c1COC(=O)C1CC(=O)N(Cc2ccco2)C1` (centres undefined), in assay [1], the cell count was found to be 780. Also, the inhibition in assay [1] is 2.9% (inactive); in assay [3], -33.4% (inactive); in assay [7], -20.6% (inactive); in assay [8] it was -13.3% (inactive). Moreover, the inhibition of aggregation in assay [2] is -82.9% (inactive). Further, the nuclei count amounted to 104% in assay [2] and 116% in assay [3]. Also, the fluorescence slope in assay [4] was -0.526 (inactive). Also, the NADPH fluorescence slope in assay [5] was -4.5e-05 (inactive). In assay [6], the slope is 0.00648 (inactive).
Turning to `O=C(COC(=O)c1cnccn1)c1ccc(OC(=O)c2ccccc2)cc1`, the cell count in assay [1] came to 214. Also, the inhibition is -7.5% (inactive) in assay [1], -170% (inactive) in assay [3], 18.9% (inactive) in assay [7] and 35.6% (inactive) in assay [8]. The inhibition of aggregation in assay [2] was 21.7% (inactive). Further, the results for the nuclei count in assay [2] and in assay [3] were 95.2% and 132%, respectively. The fluorescence slope in assay [4] was -0.359 (inactive). Also, the NADPH fluorescence slope in assay [5] was -6.1e-05 (inactive). Moreover, the slope in assay [6] is 0.00809 (inactive).
